# Measured values from PubChem BioAssay (NCATS).
# Where “and” joins values, the source holds several entries; their conditions need not be identical. Identical values can stand only once. Inconclusive results are not listed. A call without a number means that no potency is given here. Calls of active or inactive are those of the source. Unless noted, calls come from the whole dose curve; as a rule, active = well fitted curve in the direction sought with a large enough effect; inconclusive = small, poorly fitted or top-dose-only effect, or another doubt; inactive = no such curve, though single readings can be large; an effect the other way counts as inactive or inconclusive.
# Key:
# [1] = biological target: Thyroid hormone receptor beta (Homo sapiens) (UniProt P10828); experiment: qHTS assay for small molecule agonists of thyroid hormone receptor beta signaling (AID 588545; calls by dose curve)
# Outline: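 TR-UAS-bla GripTite HEK 293 cells (2500/well, medium with 2% charcoal/dextran FBS) were treated in agonist mode for 18 h at 37 C, titrated. Beta-lactamase was read by CCF4 ratio after 2 h; normalized to 10 nM T3 (100%) and DMSO, Hill-fitted for EC50 and efficacy.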
# [2] = qHTS assay for small molecule antagonists of retinoid X receptor alpha signaling (AID 588546; active = well fitted inhibition curve with a large enough effect in the signal ratio, with a control signal flat, not every such curve was filed as active; the % refers to the signal ratio; note: potency is the fitted concentration of half-maximal effect;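 for max response: cells stimulated with 9-cis-retinoic acid as agonist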); conditions: HEK293T RXRa-UAS-bla, beta-lactamase ratio, antagonist mode; measured here: W530 green channel, cytotoxicity proxy
# Outline: (§1)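 Beta-lactamase reporter inhibition, read as CCF4 fluorescence ratio (ex 405, em 460/530 nm) after 2 h at RT. HEK293T UAS-bla cells, 2500/well, were stimulated with 9-cis-RA at 500 or 100 nM final alongside test compound for 18 h at 37 C.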
# [3] = biological target: Retinoic acid receptor RXR-alpha (Homo sapiens) (UniProt P19793); experiment: as above; conditions: HEK293T RXRa-UAS-bla, beta-lactamase ratio, antagonist mode
# Outline: as §1
# [4] = biological target: Thyroid hormone receptor beta (Homo sapiens) (UniProt P10828); experiment: qHTS assay for small molecule antagonists of thyroid hormone receptor beta signaling (AID 588547; active = well fitted inhibition curve with a large enough effect in the signal ratio, with a control signal flat, not every such curve was filed as active; the % refers to the signal ratio;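 note: cells stimulated with 0.4 nM T3 agonist during compound exposure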); conditions: TR-UAS-bla HEK293, beta-lactamase ratio, antagonist mode, 18 h
# Outline: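 TR-UAS-bla GripTite HEK293 cells in 2% charcoal/dextran FBS medium were preincubated 4 h at 37 C, given compound (0.59 nM to 92 uM) plus 0.4 nM T3 (final) for 18 h, then CCF4 for 2 h at RT; Hill fit gave IC50.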
# [5] = biological target: Voltage-gated inwardly rectifying potassium channel KCNH2 (Homo sapiens) (UniProt Q12809); experiment: qHTS Assay for Small Molecule Inhibitors of the Human hERG Channel Activity (AID 588834);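 note: lower thallium flux fluorescence means stronger hERG block; nearly all actives have a fitted effect of over 50% in size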; note: potency is the fitted concentration of half-maximal effect
# Outline: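 Homogeneous FluxOR thallium flux assay using hERG-expressing U2OS cells (BacMam). Compound treatment about 10 minutes preceded stimulation; reduced fluorescence taken as channel block.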
# [6] = biological target: Luciferin 4-monooxygenase (Photinus pyralis) (UniProt P08659); experiment: Biochemical firefly luciferase enzyme assay for NPC (AID 624030);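 note: purified P. pyralis luciferase at 10 nM with luciferin and ATP substrate; nearly all actives have a fitted effect of over 70% in size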
# Outline: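 Counter-screen for direct inhibition of the luciferase enzyme by approved-drug library compounds, run at 10 nM enzyme in 50 mM Tris acetate (final). Luminescence was read within 5 min of enzyme-buffer addition and normalized to PTC124 versus DMSO (0%).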
# [7] = S16 Schwann cell viability assay (CellTiter-Glo assay) (AID 624031);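 note: cellular ATP luminescence as a viability measure; nearly all actives have a fitted effect of over 70% in size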
# Outline: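 This viability control uses native rat S16 Schwann cells grown in DMEM plus 10% FBS. After a 24 h compound treatment at 37 °C, CellTiter-Glo luminescence reports ATP content, scaled against DMSO-treated and cell-free wells.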
# [8] = S16 Schwann cell PMP22 intronic element firefly luciferase assay (AID 624032); note: nearly all actives have a fitted effect of over 30% in size
# Outline: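 Rat S16 Schwann cells stably carrying a PMP22 intronic element-driven Fluc reporter were seeded overnight, then exposed to compounds for 24 h at 37 °C. Luminescence was normalized to PTC124 (positive control) and DMSO (0% activity).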
# [9] = biological target: Retinoic acid receptor RXR-alpha (Homo sapiens) (UniProt P19793); experiment: qHTS assay for small molecule agonists of retinoid X receptor alpha signaling (AID 588544; calls by dose curve)
# [10] = S16 Schwann cell PMP22 intronic element beta-lactamase assay (AID 624044; calls by dose curve; note: nearly all actives have a fitted effect of over 15% in size); conditions: S16 rat Schwann cells, PMP22 element beta-lactamase FRET, 24 h; ratio activity, negative = inhibition: at 38.3 µM (top of the series)
# Outline: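 Beta-lactamase reporter under a PMP22 intronic regulatory element in stable S16 rat Schwann cells; 24 h compound exposure. 460 nm blue signal normalized between DMSO (0%) and potassium clavulanate, with 535 nm FRET tracking viability; curves classed by r2 and response.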
# [11] = biological target: Glutaminase kidney isoform, mitochondrial (Homo sapiens) (UniProt O94925); experiment: qHTS for Inhibitors of Glutaminase (GLS): LOPAC Validation (AID 624146);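 note: glutamate product detected by oxidase and peroxidase coupled Amplex red fluorescence gain; nearly all actives have a fitted effect of over 60% in size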
# Outline: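 hKGA in 45 mM KH2PO4 (pH 8.2), 0.02% Tween-20 with compound, then 1mM L-Glutamine (stock as added) plus glutamate oxidase/HRP/Amplex red coupling mix. Fluorescence read initially and after 30 min at RT; signal change reflects glutamate formation.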
# [12] = qHTS of Trypanosoma Brucei Inhibitors: LOPAC Validation (AID 624147)
# Outline: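 Screened from lowest to highest concentration, compounds were pinned into TbPYK/substrate mixtures, and ADP (130 uM final) was added. Plates sat at room temperature for 45 min prior to Kinase-Glo Plus detection by luminescence.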
# [13] = biological target: Glucagon-like peptide 1 receptor (Homo sapiens) (UniProt P43220); experiment: qHTS of GLP-1 Receptor Agonists: LOPAC Validation (AID 624148);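 note: higher luminescence signal means agonism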
# Outline: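 HEK293 cells stably co-expressing a cAMP-responsive luciferase reporter and a hypersensitive GLP-1R were plated 12 h at 37 °C and exposed to compounds for 4-6 hr at 37 °C, 5% CO2. Luminescence was read 12 min after adding detection reagent.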
# [14] = qHTS of Nrf2 Activators: LOPAC Validation (AID 624149)
# Outline: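 Following overnight seeding in 5% FBS OPTI-MEM, AREc32_Fluc cells receive compounds for a 24 hr incubation at 37 deg C with 5% CO2. Steady-Glo is added, and after 30 min at RT luminescence is recorded.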
# [15] = HTS Assay for Allosteric Antagonists of the Human D2 Dopamine Receptor: Hit Validation in HTRF (AID 624455);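 note: stable D1 dopamine receptor cell line scored for blocking the D1 response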
# Outline: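 Validation of hits used D1 receptor stably expressed in cells with HTRF detection of response inhibition; origin screen measured calcium flux following EC80 dopamine in a force-coupled, inducible Hek293 Trex D2 cell line.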
# Sequence of Luciferin 4-monooxygenase (Photinus pyralis) (P08659 whole entry, looked up): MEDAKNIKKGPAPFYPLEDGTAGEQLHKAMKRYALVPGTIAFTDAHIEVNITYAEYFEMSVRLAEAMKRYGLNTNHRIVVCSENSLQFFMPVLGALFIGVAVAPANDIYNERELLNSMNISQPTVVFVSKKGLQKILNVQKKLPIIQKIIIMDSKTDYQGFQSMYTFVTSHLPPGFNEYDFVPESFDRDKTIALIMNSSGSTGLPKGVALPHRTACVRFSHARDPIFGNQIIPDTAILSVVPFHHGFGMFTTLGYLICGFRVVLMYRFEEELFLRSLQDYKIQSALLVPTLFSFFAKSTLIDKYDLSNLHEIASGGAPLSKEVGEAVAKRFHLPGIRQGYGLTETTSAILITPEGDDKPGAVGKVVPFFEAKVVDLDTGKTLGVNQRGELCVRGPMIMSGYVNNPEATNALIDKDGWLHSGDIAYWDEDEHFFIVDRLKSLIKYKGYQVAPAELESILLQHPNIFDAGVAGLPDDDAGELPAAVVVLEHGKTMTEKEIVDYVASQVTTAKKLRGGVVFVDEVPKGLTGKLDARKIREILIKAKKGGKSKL
# Sequence of Thyroid hormone receptor beta (Homo sapiens) (P10828 whole entry, looked up): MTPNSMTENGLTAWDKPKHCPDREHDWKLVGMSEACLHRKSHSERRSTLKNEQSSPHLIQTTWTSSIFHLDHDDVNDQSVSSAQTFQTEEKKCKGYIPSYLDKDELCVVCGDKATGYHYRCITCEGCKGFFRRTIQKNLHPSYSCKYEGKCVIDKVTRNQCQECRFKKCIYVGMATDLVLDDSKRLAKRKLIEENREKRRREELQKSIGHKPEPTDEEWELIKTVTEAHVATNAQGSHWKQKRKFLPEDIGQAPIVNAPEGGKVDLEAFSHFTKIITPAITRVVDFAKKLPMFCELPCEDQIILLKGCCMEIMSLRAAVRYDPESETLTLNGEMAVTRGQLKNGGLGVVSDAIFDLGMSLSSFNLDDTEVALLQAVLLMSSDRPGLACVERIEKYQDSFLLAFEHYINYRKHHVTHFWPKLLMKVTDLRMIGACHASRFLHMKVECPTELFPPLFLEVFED
# Sequence of Retinoic acid receptor RXR-alpha (Homo sapiens) (P19793 whole entry, looked up): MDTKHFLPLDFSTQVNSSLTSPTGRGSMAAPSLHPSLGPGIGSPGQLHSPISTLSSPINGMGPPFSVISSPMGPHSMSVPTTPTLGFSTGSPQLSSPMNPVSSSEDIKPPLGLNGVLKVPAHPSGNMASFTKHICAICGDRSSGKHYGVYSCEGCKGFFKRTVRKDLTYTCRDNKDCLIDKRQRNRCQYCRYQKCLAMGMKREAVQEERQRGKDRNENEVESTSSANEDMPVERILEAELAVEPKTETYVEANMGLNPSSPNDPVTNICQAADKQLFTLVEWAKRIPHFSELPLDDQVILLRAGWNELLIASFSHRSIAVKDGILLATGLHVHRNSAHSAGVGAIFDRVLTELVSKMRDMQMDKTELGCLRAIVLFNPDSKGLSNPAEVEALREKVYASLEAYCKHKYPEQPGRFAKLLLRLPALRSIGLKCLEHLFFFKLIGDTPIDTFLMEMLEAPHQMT
# Sequence of Voltage-gated inwardly rectifying potassium channel KCNH2 (Homo sapiens) (Q12809 whole entry, looked up): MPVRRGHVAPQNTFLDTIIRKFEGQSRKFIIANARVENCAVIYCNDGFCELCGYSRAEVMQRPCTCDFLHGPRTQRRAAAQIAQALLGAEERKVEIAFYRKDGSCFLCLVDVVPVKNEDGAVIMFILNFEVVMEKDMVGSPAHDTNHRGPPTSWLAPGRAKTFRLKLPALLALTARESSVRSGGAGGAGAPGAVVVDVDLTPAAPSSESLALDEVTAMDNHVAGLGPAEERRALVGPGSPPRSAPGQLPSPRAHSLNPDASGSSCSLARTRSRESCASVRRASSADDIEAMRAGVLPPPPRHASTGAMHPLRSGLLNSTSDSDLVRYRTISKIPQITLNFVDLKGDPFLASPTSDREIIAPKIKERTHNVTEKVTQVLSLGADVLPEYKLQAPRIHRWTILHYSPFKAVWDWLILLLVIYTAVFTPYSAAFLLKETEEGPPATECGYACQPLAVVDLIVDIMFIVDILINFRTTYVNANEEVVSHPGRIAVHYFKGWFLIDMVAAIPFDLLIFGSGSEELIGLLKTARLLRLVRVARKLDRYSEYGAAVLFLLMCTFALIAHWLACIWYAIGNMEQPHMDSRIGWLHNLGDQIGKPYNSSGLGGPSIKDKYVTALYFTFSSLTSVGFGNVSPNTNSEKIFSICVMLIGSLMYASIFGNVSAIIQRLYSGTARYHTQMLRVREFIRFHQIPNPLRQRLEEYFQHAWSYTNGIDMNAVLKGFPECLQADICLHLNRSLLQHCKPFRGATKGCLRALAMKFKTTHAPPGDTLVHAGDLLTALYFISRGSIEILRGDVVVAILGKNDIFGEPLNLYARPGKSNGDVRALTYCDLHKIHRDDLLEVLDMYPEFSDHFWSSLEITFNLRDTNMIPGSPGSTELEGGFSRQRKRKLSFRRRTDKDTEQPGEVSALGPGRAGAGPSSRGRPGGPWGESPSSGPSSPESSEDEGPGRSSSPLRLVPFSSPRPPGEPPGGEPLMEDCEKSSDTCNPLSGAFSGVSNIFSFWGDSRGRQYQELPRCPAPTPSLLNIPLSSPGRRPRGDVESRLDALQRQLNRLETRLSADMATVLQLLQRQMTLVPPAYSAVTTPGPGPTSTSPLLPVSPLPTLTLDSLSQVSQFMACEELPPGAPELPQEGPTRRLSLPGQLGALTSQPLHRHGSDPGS
# Sequence of Glucagon-like peptide 1 receptor (Homo sapiens) (P43220 whole entry, looked up): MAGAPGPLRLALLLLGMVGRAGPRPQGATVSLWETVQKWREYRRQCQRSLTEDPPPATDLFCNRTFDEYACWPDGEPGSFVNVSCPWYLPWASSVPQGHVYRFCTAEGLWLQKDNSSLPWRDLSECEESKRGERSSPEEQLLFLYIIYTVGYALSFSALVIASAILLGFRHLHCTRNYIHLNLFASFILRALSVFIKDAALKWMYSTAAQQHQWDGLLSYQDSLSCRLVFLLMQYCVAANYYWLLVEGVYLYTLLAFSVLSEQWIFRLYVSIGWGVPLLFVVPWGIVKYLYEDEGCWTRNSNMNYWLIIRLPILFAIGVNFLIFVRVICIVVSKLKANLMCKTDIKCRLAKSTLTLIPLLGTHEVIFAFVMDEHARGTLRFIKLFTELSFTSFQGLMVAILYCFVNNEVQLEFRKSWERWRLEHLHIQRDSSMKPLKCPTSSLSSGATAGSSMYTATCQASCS
# Sequence of Glutaminase kidney isoform, mitochondrial (Homo sapiens) (O94925 whole entry, looked up, canonical isoform): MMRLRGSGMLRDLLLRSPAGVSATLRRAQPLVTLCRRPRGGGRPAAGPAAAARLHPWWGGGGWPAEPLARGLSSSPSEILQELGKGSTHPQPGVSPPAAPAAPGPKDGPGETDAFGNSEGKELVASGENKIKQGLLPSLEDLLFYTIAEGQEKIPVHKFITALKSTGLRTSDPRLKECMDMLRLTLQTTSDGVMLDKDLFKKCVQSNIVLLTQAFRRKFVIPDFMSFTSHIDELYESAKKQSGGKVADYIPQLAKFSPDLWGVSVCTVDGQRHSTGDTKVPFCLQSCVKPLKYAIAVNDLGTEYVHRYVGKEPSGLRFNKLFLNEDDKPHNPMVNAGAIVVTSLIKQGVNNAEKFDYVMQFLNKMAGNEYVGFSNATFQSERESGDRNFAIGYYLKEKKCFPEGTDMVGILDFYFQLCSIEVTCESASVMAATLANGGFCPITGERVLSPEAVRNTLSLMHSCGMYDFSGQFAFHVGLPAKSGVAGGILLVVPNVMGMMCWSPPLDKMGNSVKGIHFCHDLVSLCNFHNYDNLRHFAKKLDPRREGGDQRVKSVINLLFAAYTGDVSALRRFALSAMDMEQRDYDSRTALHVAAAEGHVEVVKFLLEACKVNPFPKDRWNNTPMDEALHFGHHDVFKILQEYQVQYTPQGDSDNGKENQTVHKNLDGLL
compound,measurement,setting,value
C[C@H]1C[C@H]2[C@@H]3CCC4=CC(=O)C=C[C@]4(C)[C@@]3(Cl)[C@@H](O)C[C@]2(C)[C@@]1(O)C(=O)CO,outcome,[1],inactive
same,max response,[2],10.8%
same,max response,[3],-25.7% (inactive)
same,activity change % (negative = inhibition),[4],1.92% (inactive)
same,Potency,[5],inactive
same,Potency,[6],inactive
same,Potency,[7],inactive
same,Potency,[8],inactive
CC(C)(Oc1ccc(Cl)cc1)C(=O)O,outcome,[9],inactive
same,outcome,[1],inactive
same,max response,[2],-15.3%
same,max response,[3],2.91% (inactive)
same,Potency,[5],inactive
same,Potency,[6],inactive
same,Potency,[7],inactive
same,Potency,[8],inactive
same,Potency,[10],inactive
CC(=O)OCC(=O)[C@@]12OC(C)(C)O[C@@H]1C[C@H]1[C@@H]3C[C@H](F)C4=CC(=O)C=C[C@]4(C)[C@@]3(F)[C@@H](O)C[C@@]12C,Potency,[5],inactive
C[C@H](CCC(=O)O)[C@H]1CC[C@H]2[C@@H]3C(=O)C[C@@H]4CC(=O)CC[C@]4(C)[C@H]3CC(=O)[C@]12C,Potency,[5],inactive
C=C1C[C@H]2[C@@H]3C=C(C)C4=CC(=O)CC[C@]4(C)[C@H]3CC[C@]2(C)[C@@]1(OC(C)=O)C(C)=O,Potency,[5],inactive
CC(=O)O[C@]1(C(C)=O)CC[C@H]2[C@@H]3C[C@H](C)C4=CC(=O)CC[C@]4(C)[C@H]3CC[C@@]21C,Potency,[5],inactive
CC(=O)OCC(=O)[C@@]1(O)[C@H](C)C[C@H]2[C@@H]3CCC4=CC(=O)C=C[C@]4(C)[C@@]3(F)[C@@H](O)C[C@@]21C,Potency,[5],inactive
CC1(C)O[C@@H]2C[C@H]3[C@@H]4CCC5=CC(=O)CC[C@]5(C)[C@@]4(F)[C@@H](O)C[C@]3(C)[C@]2(C(=O)CCl)O1,Potency,[5],inactive
O=C(O)CCCCC(=O)O,outcome,[9],inactive
same,activity change % (negative = inhibition),[4],0.209% (inactive)
same,Potency,[6],inactive
same,Potency,[7],inactive
same,Potency,[8],inactive
CCCCCCc1ccc(O)cc1O,outcome,[9],inactive
same,outcome,[1],inactive
same,max response,[2],0.899% and 2.91%
same,max response,[3],-14.1% (inactive) and -8.39% (inactive)
same,activity change % (negative = inhibition),[4],-14.5% (inactive) and -21.9% (inactive)
same,Potency,[6],inactive
same,Potency,[7],inactive
same,Potency,[8],inactive
same,Potency,[10],inactive
C[C@]12CC[C@@H]3c4ccc(O)cc4CC[C@H]3[C@@H]1CC[C@@H]2O,outcome,[9],inactive
same,Potency,[7],inactive
same,Potency,[8],inactive
same,Potency,[11],inactive
same,outcome,[12],inactive
same,outcome,[13],inactive
same,Potency,[14],inactive
same,outcome,[15],inactive
CCN(CCCCOC(=O)c1ccc(OC)c(OC)c1)C(C)Cc1ccc(OC)cc1 (configuration not stated),Potency,[5],2.24 µM (active)
C=C(CC)C(=O)c1ccc(OCC(=O)O)c(Cl)c1Cl,outcome,[1],inactive
same,Potency,[6],inactive
same,Potency,[7],inactive
O=c1ccc2ccccc2o1,outcome,[9],inactive
same,outcome,[1],inactive
same,max response,[2],0.52% and -14.8% and -12.1%
same,max response,[3],19.9% (inactive) and -2.2% (inactive) and -3.66% (inactive)
same,activity change % (negative = inhibition),[4],-6.73% (inactive) and 13.3% (inactive) and -20.8% (inactive)
same,Potency,[5],inactive
same,Potency,[6],inactive
same,Potency,[7],inactive
same,Potency,[8],inactive
Cc1cc(=O)n(-c2ccccc2)n1C,outcome,[9],inactive
same,max response,[2],-18.2%
same,max response,[3],0.0131% (inactive)
same,activity change % (negative = inhibition),[4],5.56% (inactive)
same,Potency,[5],inactive
same,Potency,[6],inactive
same,Potency,[7],inactive
same,Potency,[8],inactive
O=c1[nH]c(=O)n([C@H]2C[C@H](O)[C@@H](CO)O2)cc1C(F)(F)F,Potency,[5],inactive
NC(=NCCCCCCN=C(N)/N=C(\N)Nc1ccc(Cl)cc1)/N=C(\N)Nc1ccc(Cl)cc1,outcome,[1],inactive
same,max response,[2],21.2%
same,Potency,[3],39.8 µM (active)
same,Potency,[5],inactive
same,Potency,[6],inactive
same,Potency,[10],inactive
Oc1ccc(Cl)c2cccnc12,Potency,[5],inactive
same,Potency,[6],inactive
same,Potency,[7],inactive
NC[C@H]1O[C@H](O[C@H]2[C@H](O[C@@H]3O[C@H](CO)[C@@H](O)[C@H]3O)C(O)[C@H](N)C[C@@H]2N)[C@H](N)[C@@H](O)[C@@H]1O (some centres not stated),Potency,[5],inactive
NC(=O)CC[C@@H]1NC(=O)[C@H](Cc2ccccc2)NC(=O)[C@H](Cc2ccc(O)cc2)NC(=O)CCSSC[C@@H](C(=O)N2CCC[C@H]2C(=O)N[C@@H](CCCN=C(N)N)C(=O)NCC(N)=O)NC(=O)[C@H](CC(N)=O)NC1=O,Potency,[5],inactive
O=C(OCC(O)CO)c1ccccc1Nc1ccnc2cc(Cl)ccc12 (configuration not stated),Potency,[5],inactive
CCCC(=O)O[C@]1(C(=O)CO)CC[C@H]2[C@@H]3CCC4=CC(=O)CC[C@]4(C)[C@H]3[C@@H](O)C[C@@]21C,Potency,[5],inactive
CC(=O)OCC(=O)[C@@]12N=C(C)O[C@@H]1C[C@H]1[C@@H]3CCC4=CC(=O)C=C[C@]4(C)[C@H]3[C@@H](O)C[C@@]12C,Potency,[5],inactive
C#C[C@]1(OC(C)=O)CC[C@H]2[C@@H]3CCC4=C[C@@H](OC(C)=O)CC[C@@H]4[C@H]3CC[C@@]21C,Potency,[5],inactive
same,Potency,[6],inactive
same,Potency,[7],inactive
COc1c2occc2c(OC)c2c(=O)cc(C)oc12,Potency,[5],inactive
same,Potency,[6],inactive
same,Potency,[7],inactive
CC1(C)O[C@@H]2C[C@H]3[C@@H]4C[C@H](F)C5=CC(=O)CC[C@]5(C)[C@H]4[C@@H](O)C[C@]3(C)[C@]2(C(=O)CO)O1,Potency,[5],inactive
CC(Cc1ccccc1)(NC(=O)CN)c1ccccc1 (configuration not stated),Potency,[5],inactive
CN(C)CCOc1ccccc1Cc1ccccc1,Potency,[5],3.55 µM (active)
same,Potency,[6],inactive
same,Potency,[7],inactive
same,Potency,[8],inactive
CC(=O)N(O)CCCCCNC(=O)CCC(=O)N(O)CCCCCNC(=O)CCC(=O)N(O)CCCCCN,Potency,[5],inactive
same,Potency,[6],inactive
same,Potency,[7],inactive
same,Potency,[8],inactive
O=C1OC2(c3ccc(O)cc3Oc3cc(O)ccc32)c2ccccc21,Potency,[5],0.631 µM (active)
same,Potency,[6],inactive
CC1=C(C(=O)O)N2C(=O)[C@@H](NC(=O)[C@H](N)c3ccc(O)cc3)[C@H]2SC1,Potency,[5],inactive
COc1ccc(OC)c(C(O)CNC(=O)CN)c1 (configuration not stated),Potency,[5],inactive
CC1(C)O[C@@H]2C[C@H]3[C@@H]4C[C@H](F)C5=CC(=O)C=C[C@]5(C)[C@H]4[C@@H](O)C[C@]3(C)[C@]2(C(=O)CO)O1,Potency,[5],inactive
C#C[C@]1(O)CC[C@H]2[C@@H]3CCC4=CC(=O)CC[C@@H]4[C@H]3CC[C@@]21C,Potency,[5],inactive
